Compound activity as filed in PubChem.
Only some compounds are listed: those with a hit (about 12% of all), similar ones and a draw of the others.
CHX counter = counter-screen hit for Shiga toxin inhibitors, cycloheximide. max response, %. cell reporter, cycloheximide protein synthesis inhibition counterscreen. actives 12% (n = 300,000); in the data active means max response mostly above about 13%, no sharp cut-off; inactive means mostly below about 14%; further: read at 38.3 µM for the half of the compounds with a filed dose; 0% is about no effect
SARS PLP yeast = SARS-CoV PLP inhibition in yeast | Potency, µM (top dose mostly 32.9 µM), for the others: top-dose activity, positive = growth rescue, hits mostly activators | AID 485353 | actives 0.19% (n = 330,000) | S. cerevisiae expressing SARS-CoV PLpro, growth rescue; further: potency means the concentration at half of the fitted maximal effect; 0% is about no effect; nearly all actives have a fitted effect of over 55% in size
Shiga inhibitor = inhibitors of Shiga toxin in Vero cells; actives 9.2% (n = 290,000); Vero cells, Shiga toxin protein synthesis inhibition reporter; inhibition, % at 38.7 µM; in the data active means inhibition mostly above about 28%, no sharp cut-off; inactive means mostly below about 43%; further: 0% is about no effect
NS1 function inh = inhibitors of influenza NS1 protein function | actives 0.4% (n = 270,000) | Potency, µM (titrated, usually from 46.1 µM), for the others: top-dose activity, positive = more growth; further: potency means the concentration at half of the fitted maximal effect; actives are rising curves; nearly all actives have a fitted effect of over 50% in size
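A cell-based growth assay was used: compounds that relieve NS1-induced slow growth of budding yeast raise OD600. Assay medium was yeast nitrogen base with ammonium sulphate and -URA supplement, pH 6.0, with 2% galactose.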
An asterisk follows results filed as active. Unless noted, the call rests on the fitted dose curve.

`Cc1ccc(NCc2ccccc2)cc1` gave CHX counter 49*, SARS PLP yeast -4% and Shiga inhibitor 94*.
For O=C(N/N=C/c1cc2c(cc1[N+](=O)[O-])OCO2)c1ccc2c(c1)OCO2 the results were CHX counter 2, SARS PLP yeast 0%, Shiga inhibitor 13 and NS1 function inh 2%.
Screening Cc1cccc(NC(=O)c2ccc(S(=O)(=O)N(C)C)cc2)c1 returned CHX counter 16*, SARS PLP yeast 2%, Shiga inhibitor 41 and NS1 function inh -49%.
For O=C(c1ccc2c(c1)OCO2)N1CCN(c2ccccc2F)CC1 the results were CHX counter 22*, SARS PLP yeast 2%, Shiga inhibitor 29 and NS1 function inh 10%.
Screening Cn1/c(=N\NC(=O)C2CCCCC2)sc2ccccc21 returned CHX counter 37*, SARS PLP yeast 2% and Shiga inhibitor 56*.
`Cc1ccc(S(=O)(=O)N2CCOCC2)cc1C(=O)OCC(=O)NC1CC1` gave SARS PLP yeast -6%.
Screening CCN1CCn2c3c(c4cccc(C)c42)CCCC31 (configuration not stated) returned CHX counter -3, SARS PLP yeast 2%, Shiga inhibitor -5 and NS1 function inh 7%.
For CCC(C)N1CC(O)=C(c2nc3ccccc3[nH]2)C1=N (configuration not stated) the results were CHX counter 19, SARS PLP yeast 4%, Shiga inhibitor 84* and NS1 function inh -13%.
`COc1ccc(C2=NN(C(=O)/C=C/c3ccccc3)C(c3ccccc3)C2)c(OC(C)=O)c1` (configuration not stated) gave CHX counter 5, SARS PLP yeast 15%, Shiga inhibitor -3 and NS1 function inh 28%.
`Nc1nsc2ccccc12` gave CHX counter 24*, SARS PLP yeast -32%, Shiga inhibitor 10 and NS1 function inh -64%.
For O=C1c2ccccc2S(=O)(=O)N1CC1CC(c2ccccc2Cl)=NO1 (configuration not stated) the results were CHX counter 86*, SARS PLP yeast 20%, Shiga inhibitor active and NS1 function inh -13%.
Screening N#CCCN(C(=S)Nc1ccc(S(=O)(=O)N2CCOCC2)cc1)c1ccccc1F returned SARS PLP yeast -1%.
Screening O=C(NCCN1CCCCC1)c1cc(Cl)ccc1Cl returned CHX counter -3, SARS PLP yeast 1%, Shiga inhibitor 2 and NS1 function inh -5%.
CCCC(=O)N1CCc2cc(-c3nc(N)sc3C)ccc21 was read as CHX counter 49*, SARS PLP yeast -14%, Shiga inhibitor 79* and NS1 function inh -47%.
Screening O=C(NCC1CCCO1)C(c1ccc(F)cc1)N(C(=O)Cn1nnc(-c2ccc(F)cc2)n1)c1cccc(O)c1 (configuration not stated) returned CHX counter -2, SARS PLP yeast 1%, Shiga inhibitor -2 and NS1 function inh -6%.
`CN1CCN(S(=O)(=O)c2cccc(C(=O)Nc3nc(-c4ccccc4)cs3)c2)CC1` gave CHX counter 24*, SARS PLP yeast 8%, Shiga inhibitor 30* and NS1 function inh -10%.
For CC1CCN(C(=O)CSc2nnc3c(n2)[nH]c2ccccc23)CC1 the results were CHX counter -5, SARS PLP yeast 1%, Shiga inhibitor -5 and NS1 function inh 1%.
Cc1ccc(COc2ccc(Br)cc2/C=N/O)cc1 was read as CHX counter 31*, SARS PLP yeast -21%, Shiga inhibitor 58 and NS1 function inh -20%.
Cc1ccc(C(=O)/C=C/Nc2ccc([N+](=O)[O-])cc2Br)cc1 was read as CHX counter 67*, SARS PLP yeast 0%, Shiga inhibitor 77* and NS1 function inh 8%.
CCc1ccc(Nc2ncnc3nc[nH]c23)cc1 was read as CHX counter 27*, SARS PLP yeast 1%, Shiga inhibitor 62* and NS1 function inh -6%.
Screening CCOc1ccc(C(=O)NCC(=O)OCc2c(C)noc2C)cc1 returned CHX counter -2, SARS PLP yeast -19%, Shiga inhibitor -9 and NS1 function inh -10%.
Cn1ccsc1=NC(=O)c1ccc(S(C)(=O)=O)cc1 was read as CHX counter 14, SARS PLP yeast -1%, Shiga inhibitor 37* and NS1 function inh -6%.
`COc1ccc(/C=C/c2ccncc2)cc1` gave CHX counter 40*, SARS PLP yeast -5%, Shiga inhibitor 94* and NS1 function inh -30%.
Screening O=C(NC1CC1)C1=C[C@H](C2CCCCC2)C[C@H](OCCCCO)O1 returned CHX counter -8, SARS PLP yeast 4%, Shiga inhibitor 14 and NS1 function inh 1%.
CC(C)(C)c1ccc(-c2nnc3sc(-c4ccccn4)nn23)cc1 was read as CHX counter 46*, SARS PLP yeast -5%, Shiga inhibitor 91* and NS1 function inh 1%.
